The values that follow come from article PMC12820563, “FoxP3 forms a head-to-head dimer in vivo and stabilizes its multimerization on adjacent microsatellites”.

Whole data set: some 16,000 sequences, median “rpm ratio (pull-down/input)” near 0.5, cut for the highest 2% near 5.5. The full list was thinned out, with the highest values kept by preference.

In this test the target is T1, MBP-FoxP3dN (Mus musculus, UniProt Q99JB6 188-423).
T1 sequence: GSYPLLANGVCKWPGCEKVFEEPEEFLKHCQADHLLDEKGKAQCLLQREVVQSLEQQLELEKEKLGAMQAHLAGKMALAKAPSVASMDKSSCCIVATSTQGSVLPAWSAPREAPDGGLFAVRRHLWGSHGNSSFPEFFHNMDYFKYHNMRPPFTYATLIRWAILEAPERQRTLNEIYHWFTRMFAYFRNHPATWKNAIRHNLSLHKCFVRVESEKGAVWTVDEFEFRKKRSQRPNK
Kind of test: PD-seq (MBP pull-down with sequencing); 20 mM Tris-HCl pH 7.5, 100 mM NaCl, 1.5 mM MgCl2, 0.4 uM protein, 0.1 uM dsDNA library, 30 min, room temperature, amylose pull-down; high values mean tight binding. The settings on record: protein: recombinant; tags: His6-MBP; chain copies: 2; dsDNA, one strand shown. In a few lines:
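The N-terminus-lacking fragment of mouse FoxP3 or FoxP1 carried a His6-MBP tag and was expressed in E. coli. At 0.4 µM it was incubated with 0.1 µM Klenow-filled degenerate double-stranded DNA library for 30 min at room temperature in Tris pH 7.5 buffer with NaCl and MgCl2, and complexes were caught on amylose resin, washed three times, released with proteinase K, PCR-barcoded and Illumina-sequenced. Binding is reads-per-million enrichment of pull-down over input with replicates pooled.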
“GATGATTGTTCTCCCAGCTGATGAATTTTTTTATTCGAGTAAACAAATTTTCCTAATCTTTCTGTTCAAGCGCCATCTAC”: the binding signal was 0.313 RPM ratio (pull-down/input).
As for “GATGATTGTTCTCCCAGCTGATGAATTTGTAATATCGAGTAAACAAATTTTCCTAATCTTTCTGTTCAAGCGCCATCTAC”, the binding signal was 1.95 RPM ratio (pull-down/input).
The same measure for “GATGATTGTTCTCCCAGCTGATGAATTCTGTCGCTCGAGTAAACAAATTTTCCTAATCTTTCTGTTCAAGCGCCATCTAC”: 0.926 RPM ratio (pull-down/input); for “GATGATTGTTCTCCCAGCTGATGAATTGTTGTTTTCGAGTAAACAAATTTTCCTAATCTTTCTGTTCAAGCGCCATCTAC”: 7.89 RPM ratio (pull-down/input); for “GATGATTGTTCTCCCAGCTGATGAATTTAATTTGTCGAGTAAACAAATTTTCCTAATCTTTCTGTTCAAGCGCCATCTAC”: 3.39 RPM ratio (pull-down/input).
The same measure for “GATGATTGTTCTCCCAGCTGATGAATTGCGGTATTCGAGTAAACAAATTTTCCTAATCTTTCTGTTCAAGCGCCATCTAC”: 1.67 RPM ratio (pull-down/input).
As for “GATGATTGTTCTCCCAGCTGATGAATTATTGTTATCGAGTAAACAAATTTTCCTAATCTTTCTGTTCAAGCGCCATCTAC”, the binding signal is 3.55 RPM ratio (pull-down/input).
As for “GATGATTGTTCTCCCAGCTGATGAATTTGATTATTCGAGTAAACAAATTTTCCTAATCTTTCTGTTCAAGCGCCATCTAC”, the binding signal was 4.96 RPM ratio (pull-down/input).
On to “GATGATTGTTCTCCCAGCTGATGAATTACCTGCTTCGAGTAAACAAATTTTCCTAATCTTTCTGTTCAAGCGCCATCTAC”, for which the binding signal was 0.326 RPM ratio (pull-down/input).
Take “GATGATTGTTCTCCCAGCTGATGAATTTGCAATTTCGAGTAAACAAATTTTCCTAATCTTTCTGTTCAAGCGCCATCTAC”: the binding signal is 2.77 RPM ratio (pull-down/input).
For “GATGATTGTTCTCCCAGCTGATGAATTTGCATCATCGAGTAAACAAATTTTCCTAATCTTTCTGTTCAAGCGCCATCTAC” the value was 6.33 RPM ratio (pull-down/input); for “GATGATTGTTCTCCCAGCTGATGAATTGCAGAGTTCGAGTAAACAAATTTTCCTAATCTTTCTGTTCAAGCGCCATCTAC”, 0.781 RPM ratio (pull-down/input); for “GATGATTGTTCTCCCAGCTGATGAATTCTTAAACTCGAGTAAACAAATTTTCCTAATCTTTCTGTTCAAGCGCCATCTAC”, 0.267 RPM ratio (pull-down/input).
As for “GATGATTGTTCTCCCAGCTGATGAATTGCGGGGGTCGAGTAAACAAATTTTCCTAATCTTTCTGTTCAAGCGCCATCTAC”, the binding signal is 0.984 RPM ratio (pull-down/input).
For “GATGATTGTTCTCCCAGCTGATGAATTCCCGCATTCGAGTAAACAAATTTTCCTAATCTTTCTGTTCAAGCGCCATCTAC” the value was 5.9 RPM ratio (pull-down/input); for “GATGATTGTTCTCCCAGCTGATGAATTTGCTTGTTCGAGTAAACAAATTTTCCTAATCTTTCTGTTCAAGCGCCATCTAC”, 6.99 RPM ratio (pull-down/input); for “GATGATTGTTCTCCCAGCTGATGAATTGTTTACATCGAGTAAACAAATTTTCCTAATCTTTCTGTTCAAGCGCCATCTAC”, 8.09 RPM ratio (pull-down/input).
“GATGATTGTTCTCCCAGCTGATGAATTTTTTTGATCGAGTAAACAAATTTTCCTAATCTTTCTGTTCAAGCGCCATCTAC”: the binding signal was 0.23 RPM ratio (pull-down/input).
On to “GATGATTGTTCTCCCAGCTGATGAATTATGAATGTCGAGTAAACAAATTTTCCTAATCTTTCTGTTCAAGCGCCATCTAC”, for which the binding signal was 1.04 RPM ratio (pull-down/input).
“GATGATTGTTCTCCCAGCTGATGAATTTTAAGCATCGAGTAAACAAATTTTCCTAATCTTTCTGTTCAAGCGCCATCTAC”: the binding signal is 0.881 RPM ratio (pull-down/input).
On to “GATGATTGTTCTCCCAGCTGATGAATTCTTTGCCTCGAGTAAACAAATTTTCCTAATCTTTCTGTTCAAGCGCCATCTAC”, for which the binding signal was 0.403 RPM ratio (pull-down/input).
As for “GATGATTGTTCTCCCAGCTGATGAATTTATTATATCGAGTAAACAAATTTTCCTAATCTTTCTGTTCAAGCGCCATCTAC”, the binding signal is 2.18 RPM ratio (pull-down/input).
For the sequence “GATGATTGTTCTCCCAGCTGATGAATTTTTTACATCGAGTAAACAAATTTTCCTAATCTTTCTGTTCAAGCGCCATCTAC”, the binding signal was 0.25 RPM ratio (pull-down/input).
For “GATGATTGTTCTCCCAGCTGATGAATTTGTATTCTCGAGTAAACAAATTTTCCTAATCTTTCTGTTCAAGCGCCATCTAC” the value was 5.9 RPM ratio (pull-down/input).
For “GATGATTGTTCTCCCAGCTGATGAATTCTCTTGCTCGAGTAAACAAATTTTCCTAATCTTTCTGTTCAAGCGCCATCTAC” the value was 0.273 RPM ratio (pull-down/input); for “GATGATTGTTCTCCCAGCTGATGAATTCCCCATGTCGAGTAAACAAATTTTCCTAATCTTTCTGTTCAAGCGCCATCTAC”, 0.259 RPM ratio (pull-down/input); for “GATGATTGTTCTCCCAGCTGATGAATTGCATCAATCGAGTAAACAAATTTTCCTAATCTTTCTGTTCAAGCGCCATCTAC”, 3.31 RPM ratio (pull-down/input).
The same measure for “GATGATTGTTCTCCCAGCTGATGAATTGTGGAAGTCGAGTAAACAAATTTTCCTAATCTTTCTGTTCAAGCGCCATCTAC”: 0.274 RPM ratio (pull-down/input); for “GATGATTGTTCTCCCAGCTGATGAATTCTGCATTTCGAGTAAACAAATTTTCCTAATCTTTCTGTTCAAGCGCCATCTAC”: 6.51 RPM ratio (pull-down/input).
Consider “GATGATTGTTCTCCCAGCTGATGAATTGAATCCTTCGAGTAAACAAATTTTCCTAATCTTTCTGTTCAAGCGCCATCTAC”, for which the binding signal is 0.33 RPM ratio (pull-down/input).
Consider “GATGATTGTTCTCCCAGCTGATGAATTTTTTATATCGAGTAAACAAATTTTCCTAATCTTTCTGTTCAAGCGCCATCTAC”, for which the binding signal was 0.31 RPM ratio (pull-down/input).
“GATGATTGTTCTCCCAGCTGATGAATTGGACCATTCGAGTAAACAAATTTTCCTAATCTTTCTGTTCAAGCGCCATCTAC”: the binding signal was 0.374 RPM ratio (pull-down/input).
For “GATGATTGTTCTCCCAGCTGATGAATTGCGCGTGTCGAGTAAACAAATTTTCCTAATCTTTCTGTTCAAGCGCCATCTAC” the value was 4.88 RPM ratio (pull-down/input); for “GATGATTGTTCTCCCAGCTGATGAATTCGTTTTGTCGAGTAAACAAATTTTCCTAATCTTTCTGTTCAAGCGCCATCTAC”, 3.54 RPM ratio (pull-down/input).
For “GATGATTGTTCTCCCAGCTGATGAATTTAAGGCATCGAGTAAACAAATTTTCCTAATCTTTCTGTTCAAGCGCCATCTAC” the value was 0.732 RPM ratio (pull-down/input).
Consider “GATGATTGTTCTCCCAGCTGATGAATTTGTTAGTTCGAGTAAACAAATTTTCCTAATCTTTCTGTTCAAGCGCCATCTAC”, for which the binding signal is 7.44 RPM ratio (pull-down/input).
For “GATGATTGTTCTCCCAGCTGATGAATTGGCTGAATCGAGTAAACAAATTTTCCTAATCTTTCTGTTCAAGCGCCATCTAC”, the binding signal is 0.239 RPM ratio (pull-down/input).
For the sequence “GATGATTGTTCTCCCAGCTGATGAATTAGTCTGATCGAGTAAACAAATTTTCCTAATCTTTCTGTTCAAGCGCCATCTAC”, the binding signal is 0.373 RPM ratio (pull-down/input).
For the sequence “GATGATTGTTCTCCCAGCTGATGAATTCGTTGCATCGAGTAAACAAATTTTCCTAATCTTTCTGTTCAAGCGCCATCTAC”, the binding signal was 2.22 RPM ratio (pull-down/input).
The same measure for “GATGATTGTTCTCCCAGCTGATGAATTGGGGGCATCGAGTAAACAAATTTTCCTAATCTTTCTGTTCAAGCGCCATCTAC”: 0.87 RPM ratio (pull-down/input).
The same measure for “GATGATTGTTCTCCCAGCTGATGAATTTTATGTCTCGAGTAAACAAATTTTCCTAATCTTTCTGTTCAAGCGCCATCTAC”: 1.12 RPM ratio (pull-down/input); for “GATGATTGTTCTCCCAGCTGATGAATTTGTGTATTCGAGTAAACAAATTTTCCTAATCTTTCTGTTCAAGCGCCATCTAC”: 6.95 RPM ratio (pull-down/input); for “GATGATTGTTCTCCCAGCTGATGAATTCTAAACTTCGAGTAAACAAATTTTCCTAATCTTTCTGTTCAAGCGCCATCTAC”: 0.381 RPM ratio (pull-down/input).
Consider “GATGATTGTTCTCCCAGCTGATGAATTTATTGACTCGAGTAAACAAATTTTCCTAATCTTTCTGTTCAAGCGCCATCTAC”, for which the binding signal was 5.75 RPM ratio (pull-down/input).
For the sequence “GATGATTGTTCTCCCAGCTGATGAATTCCCCCACTCGAGTAAACAAATTTTCCTAATCTTTCTGTTCAAGCGCCATCTAC”, the binding signal was 0.253 RPM ratio (pull-down/input).
For the sequence “GATGATTGTTCTCCCAGCTGATGAATTTATTGATTCGAGTAAACAAATTTTCCTAATCTTTCTGTTCAAGCGCCATCTAC”, the binding signal was 5.78 RPM ratio (pull-down/input).
